According to PMC4336329 (PLoS ONE, 2015):
Screen size: about 310,000 compounds; about 14,000 (4.5%) showed an effect of 50% or more. Effects have a minus sign here. What follows is part of a selection rich in strong results, with near analogues and random picks from the rest.

What follows are compounds tested against human ether-à-go-go-related gene (hERG) potassium channel (human, UniProt Q12809) (assay: primary screen, population patch clamp on CHO cells stably expressing hERG; higher = less effect of the substance).
Chain of human ether-à-go-go-related gene (hERG) potassium channel (Q12809 whole entry, looked up): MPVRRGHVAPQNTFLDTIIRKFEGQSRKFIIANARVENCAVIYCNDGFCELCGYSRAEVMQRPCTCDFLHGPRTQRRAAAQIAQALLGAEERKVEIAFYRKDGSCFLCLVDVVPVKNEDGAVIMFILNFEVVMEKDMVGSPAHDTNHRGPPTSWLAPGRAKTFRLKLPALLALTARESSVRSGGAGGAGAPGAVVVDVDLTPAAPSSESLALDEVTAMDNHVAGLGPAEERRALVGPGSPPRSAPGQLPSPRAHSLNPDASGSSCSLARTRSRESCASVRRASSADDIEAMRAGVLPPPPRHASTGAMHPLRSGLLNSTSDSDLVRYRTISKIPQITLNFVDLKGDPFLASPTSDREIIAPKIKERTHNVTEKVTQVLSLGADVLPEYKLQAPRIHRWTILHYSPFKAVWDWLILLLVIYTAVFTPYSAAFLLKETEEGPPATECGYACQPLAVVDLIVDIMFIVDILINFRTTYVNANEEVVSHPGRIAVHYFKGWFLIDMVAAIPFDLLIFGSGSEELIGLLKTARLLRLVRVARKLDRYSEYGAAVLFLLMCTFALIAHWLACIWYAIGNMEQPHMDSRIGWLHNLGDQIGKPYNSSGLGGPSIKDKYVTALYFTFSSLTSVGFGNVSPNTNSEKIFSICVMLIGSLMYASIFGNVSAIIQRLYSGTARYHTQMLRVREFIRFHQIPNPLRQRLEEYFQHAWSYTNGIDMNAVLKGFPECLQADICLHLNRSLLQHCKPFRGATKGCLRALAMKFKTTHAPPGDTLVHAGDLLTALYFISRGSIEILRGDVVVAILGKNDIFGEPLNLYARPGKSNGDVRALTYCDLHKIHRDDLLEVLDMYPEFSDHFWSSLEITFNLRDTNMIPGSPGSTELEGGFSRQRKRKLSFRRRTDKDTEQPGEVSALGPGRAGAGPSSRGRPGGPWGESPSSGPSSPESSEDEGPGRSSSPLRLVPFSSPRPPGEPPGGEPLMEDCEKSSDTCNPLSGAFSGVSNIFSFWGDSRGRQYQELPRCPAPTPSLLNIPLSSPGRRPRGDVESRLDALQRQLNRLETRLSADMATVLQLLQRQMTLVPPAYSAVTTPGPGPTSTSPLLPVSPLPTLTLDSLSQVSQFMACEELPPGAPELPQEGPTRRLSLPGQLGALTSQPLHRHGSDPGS
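Also: peak tail current of the secondary pulse compared with the same well before compound.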

| SMILES | hERG current change (%, negative = inhibition) at 10uM [%] |
| --- | --- |
| O=C(NNC1=NS(=O)(=O)c2ccccc21)c1cccc([N+](=O)[O-])c1 | 15 |
| CCOc1cccc2sc(N(CCN(C)C)C(=O)c3ccc4ccccc4c3)nc12.Cl | -51.5 |
| COc1ccc(C2=NOC(C)(c3nnc(-c4ccncc4)o3)C2)cc1 (stereo not shown) | 1.73 |
| O=C(CSc1nnc2c(Cl)cc(Cl)cn12)N1CCOCC1 | -6.52 |
| COc1ccc(/C=C/C(=O)NC(=S)NN2CCCCC2c2cccnc2)cc1OC (stereo not shown) | 3.25 |
| CCN(C(=O)CN1CCN(S(=O)(=O)c2ccccc2C(F)(F)F)CC1)c1c(N)n(Cc2ccccc2)c(=O)[nH]c1=O | 13.6 |
| Cc1occc1C(=O)N1CCN(Cc2ccccc2)CC1 | -1.16 |
| O=C(/C=C/c1ccco1)NCC1(c2ccccc2)CCCC1 | -4.49 |
| COc1cc(NC(=O)CSc2nc(=O)n(CCCN3CCOCC3)c3c2CCC3)cc(OC)c1 | -34.9 |
| CCN(Cc1ccccc1)C(=O)C1CCN(Cc2ccc(SC)cc2)CC1.O=C(O)C(=O)O | -71.8 |
| O=C(NNc1cccc([N+](=O)[O-])c1)/C(=C\c1cccnc1)NC(=O)c1ccccc1 | -30.6 |
| NC(=O)c1ccccc1NC(=O)CSc1cn[nH]n1 | 13.2 |
| NC(=O)c1cc(N2C(=O)C=CC2=O)ccc1Cl | 1.79 |
| O=C(c1cn(-c2ccccc2)nc1-c1cccnc1)N1CCN(S(=O)(=O)c2ccccc2F)CC1 | -70.5 |
| Cn1c(=O)c(=O)n(C)c2cc(S(=O)(=O)N3CC(=O)N(CCc4ccccc4)C(=O)C3)ccc21 | 19.4 |
| CC(CC(=O)Nc1ccccc1)n1ccnc1 (stereo not shown) | -5.07 |
| COC(=O)c1ccc(C(=O)N(CCN(C)C)c2nc3c(Cl)cccc3s2)cc1.Cl | -54.9 |
| COc1ccc(N(C(=O)c2ccc(F)cc2)C2=CC3CCC(C2)N3C)cc1.Cl (stereo not shown) | -71.5 |
| CCOC(=O)N1CCC(N2CCCC(CO)(Cc3ccccc3C)C2)CC1 (stereo not shown) | 0.621 |
| CCOC(=O)c1ccc(N=Nc2c(C)c(C#N)c(O)[nH]c2=O)cc1 | 1.91 |
| CCn1cc(C(=O)NCc2ccco2)c(=O)c2cc(S(=O)(=O)N3CC(C)CC(C)C3)ccc21 (stereo not shown) | -7.3 |
| Cc1cc(C)cc(OCC(=O)NCC2CCCO2)c1 (stereo not shown) | -11.8 |
| N/C(Cc1ccc([N+](=O)[O-])cc1)=N\OC(=O)CC1CCCCC1 | -68.5 |
| O=C1CCCN1c1ccc(S(=O)(=O)N2CCN(c3ccccc3)CC2)cc1 | 16.3 |
| Fc1cccc(CNC2CCN(CCc3ccccc3)CC2)c1 | -42.8 |
| Cc1nn(C)c(C)c1S(=O)(=O)N(CC(=O)NCc1cccs1)c1ccc(C(C)C)cc1 | 9.79 |
| CC(C)c1ccc(N(CC(=O)NC(C)(C)C)C(=O)CCC(=O)Nc2nccs2)cc1 | 2.7 |

| SMILES | hERG current change (%, negative = inhibition) at 10uM [%] |
| --- | --- |
| Cc1c(C=C2C(=O)N(C)C(=S)N(C)C2=O)c2ccccc2n1CC(=O)NCC1CCCO1 (stereo not shown) | 4.95 |
| COc1ccc(-c2nc(CN3CCCCC3c3cccnc3)c(C)o2)c(F)c1 (stereo not shown) | -35.9 |
| CC(/C=C/c1ccco1)=N\NC(=O)CNc1cccc(C)c1 | 18.1 |
| CCCn1cnc2cc(NCc3cccs3)ccc21 | -10.9 |
| CCc1nnc(NC(=O)CSc2nnc(CSc3nc(C)cc(C)n3)o2)s1 | 3.21 |
| O=C(c1ccccc1Oc1ccc([N+](=O)[O-])cc1)N1CCOCC1 | -52 |
| NC(=O)COC(=O)c1c2c(nc3ccccc13)CCC2 | 9.85 |
| CN(c1ccc(OCC(=O)OCC(=O)Nc2ccccc2)cc1)S(=O)(=O)c1ccc(F)cc1 | -11.9 |
| Cc1nn(CCC(=O)NNC(=S)NCC(C)C)c(C)c1Br | 14 |
| CC(/C=N/NC(=O)c1c(Br)cnn1C)=C\c1ccccc1 | -13 |
| O=C(NC(CC(=O)N1CCN(c2ccccc2O)CC1)c1ccccc1)c1ccccc1Cl (stereo not shown) | -70.6 |
| Cc1ccc(S(=O)(=O)N2CCN(CC(=O)N/N=C/c3ccc(C)o3)CC2)cc1 | -38.9 |
| CN(C)/C=N/c1c(C(=O)NCc2ccccc2)nnn1Cc1ccccc1 | -12.2 |
| COc1ccc(S(=O)(=O)N(CC(=O)NCc2cccnc2)Cc2ccccc2)cc1 | -76.5 |
| CC(C)C[C@@H](C(=O)N[C@@H](C(=O)O)c1ccccc1)N1C(=O)N2CCc3c([nH]c4ccccc34)[C@@]2(C)C1=O | -6.67 |
| C=CCN1C(=O)/C(=C/c2ccc(Br)s2)C(=O)NC1=S | 6.73 |
| COc1ccc(-n2c(-c3cccc(OC)c3)nc(=S)c3c2CCCC3)cc1 | 8.47 |
| CN(C)c1ccnc2sc3c(=O)n(-c4ccccc4)cnc3c12 | -17.9 |
| Cc1nc2ncnn2c(C)c1CCC(=O)N1CCN(Cc2ccccc2)CC1 | -7.67 |
| CCOc1ccc(NC(=S)Nc2ccc(OCc3ccccc3)cc2)cc1 | 4.64 |
| Cc1cc(C(=O)NC2CCCN(Cc3ccc(Cl)cc3)C2)no1 (stereo not shown) | -34.6 |
| COc1ccc(CNc2cccc(C)n2)c(O)c1 | -3.24 |
| CC(O)CNc1nc2ccccc2n1CC(=O)N1CCN(Cc2ccccc2)CC1 (stereo not shown) | -22.6 |
| OC(COc1ccc(OCC(O)CN2CCN(Cc3ccccc3)CC2)cc1)CN1CCN(Cc2ccccc2)CC1 (stereo not shown) | 5.65 |
| CN(C)CCN(C(=O)c1ccc2c(c1)OCCO2)c1nc2c(Cl)cccc2s1.Cl | -59.3 |
| O=C(NCCN1CCOCC1)c1ccc(Cl)c(S(=O)(=O)N2CCCC2)c1 | -0.109 |
| Cc1nc2ccccc2nc1Nc1cccc(Cl)c1 | 9.24 |

| SMILES | hERG current change (%, negative = inhibition) at 10uM [%] |
| --- | --- |
| Cl.NS(=O)(=O)c1ccc(CCNCc2cc(Br)ccc2OCc2ccccc2F)cc1 | -75.9 |
| Cn1c(SCC(=O)Nc2ccc(F)cc2)nc2c(c1=O)SCC2 | -6.44 |
| Cn1c(=O)n(C)c2cc(NS(=O)(=O)c3ccc(F)cc3)ccc21 | 1.38 |
| CSc1nnc(-c2ccc(S(=O)(=O)N3CCOCC3)cc2)n1C | -25 |
| Cc1ccc(NC(=O)CN2CCN(C(=O)c3ccco3)CC2)cc1 | -3.01 |
| CSc1ccc(C(=O)C2CCCN(Cc3cccc4nccnc34)C2)cc1 (stereo not shown) | -82.8 |
| Cc1ccc2cc(C#N)c(N3CCN(C(=O)c4cccs4)CC3)nc2c1 | -34.2 |
| CCN(CC)C(=O)C1CCCN(Cc2ccc(N(C)C)cc2)C1 (stereo not shown) | -12.5 |
| Cc1oc2cc(OCc3cnn(-c4ccccc4)c3)ccc2c(=O)c1Oc1ccccc1F | -11.2 |
| COc1cc(CCCN[C@H](CN)Cc2ccccc2)cc(OC)c1OC | -4.22 |
| Cn1c(N2CCN(C(=O)NCc3ccccc3)CC2)nc2ccccc21 | -60 |
| COc1ccc(-c2nc(CN3CCCCC3CCc3ccccn3)c(C)o2)cc1 (stereo not shown) | -90.7 |
| CN(C)C(=O)CSc1nc2ccccc2n1Cc1ccccc1 | -11.8 |
| O=C1C=C(N2CCN(C(=O)c3ccccc3)CC2)C2(CCCCC2)O1 | -10.3 |
| CC(=O)n1cc([C@H]2C=C(C(=O)N3CCN(Cc4ccccc4)CC3)O[C@@H](OCCCCO)C2)c2ccccc21 | -42.5 |
| CCOC(=O)N1CCN(CC(O)COc2c(OC)cccc2OC)CC1.Cl (stereo not shown) | 2.85 |
| N#Cc1c(-c2ccco2)cc(-c2ccc(F)cc2)nc1N | -2.08 |
| O=C(N/N=C/c1ccc(Cl)c([N+](=O)[O-])c1)c1cc(-c2ccccc2)nc2ccccc12 | 17.1 |
| Cc1cc(OCC(=O)N2CCOCC2)c(C(C)C)cc1Cl | -4.17 |
| CN(CCc1nc2ccccc2[nH]1)Cc1nc(CC2CC2)no1 | -13.7 |
| N#Cc1cccnc1N1CCN(C(=O)c2cccs2)CC1 | -1.7 |
| COCCCNC(=O)C1CCN(S(=O)(=O)N(CC(C)C)CC(C)C)CC1 | 13.4 |
| CCN(CC)CCCNC(=O)c1ccc(N2CCCCC2)c(NS(=O)(=O)c2ccc(C)cc2)c1 | -69.2 |
| COc1ccc(N2CCN(c3oc(-c4ccco4)nc3C#N)CC2)cc1 | -47.9 |
| N#CC1(NC(=O)CSc2nc3ccccc3s2)CCCCC1 | -15.7 |
